The results in this text go back to ChEMBL document CHEMBL3433997, “St. Jude Leishmania screening dataset” (2016).

Common to all, as to assay type: functional
Assay [1] has as its target Solute carrier family 2, facilitated glucose transporter member 1 (Homo sapiens) (UniProt P11166). Description: ST_JUDE_LEISH: Cytotoxicity at 2uM final concentration against transgenic Leishmania Mexicana promastigotes LmGLUT1 that are glucose transport deficient and complemented with the human glucose transporter GLUT1. Activity is measured by DNA content using SYBR green in vitro.

For assay [2], the target named is Hexose transporter 1 (Plasmodium falciparum) (UniProt O97467). Description: ST_JUDE_LEISH: Cytotoxicity at 2uM final concentration against transgenic Leishmania Mexicana promastigotes LmPfHT that are glucose transport deficient and complemented with the Plasmodium falciparum hexose transporter. Activity is measured by DNA content using SYBR green in vitro.
The target of assay [3] is Glucose transporter (Leishmania mexicana) (UniProt O61059). Kind of assay: ST_JUDE_LEISH: Cytotoxicity at 2uM final concentration against transgenic Leishmania Mexicana promastigotes LmGT2 that are glucose transport deficient and complemented with the L. Mexicana glucose transporter 2. Activity is measured by DNA content using SYBR green in vitro.

“And” between values parts separate entries of the source, which are not always exact repeats. Identical values can stand only once.

Chain of Solute carrier family 2, facilitated glucose transporter member 1 (Homo sapiens) (P11166 whole entry): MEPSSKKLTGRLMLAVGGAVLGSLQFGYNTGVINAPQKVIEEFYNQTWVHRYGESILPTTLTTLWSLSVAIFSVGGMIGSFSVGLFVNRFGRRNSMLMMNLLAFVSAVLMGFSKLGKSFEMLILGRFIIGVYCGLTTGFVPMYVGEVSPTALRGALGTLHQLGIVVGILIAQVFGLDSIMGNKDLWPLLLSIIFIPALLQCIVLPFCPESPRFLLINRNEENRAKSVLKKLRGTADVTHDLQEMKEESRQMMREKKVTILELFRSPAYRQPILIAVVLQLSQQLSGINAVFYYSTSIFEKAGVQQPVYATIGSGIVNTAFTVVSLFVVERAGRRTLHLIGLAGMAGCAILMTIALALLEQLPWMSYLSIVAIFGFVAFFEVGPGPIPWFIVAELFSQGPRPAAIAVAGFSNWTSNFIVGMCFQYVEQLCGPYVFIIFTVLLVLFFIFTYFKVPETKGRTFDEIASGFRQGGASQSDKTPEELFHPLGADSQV

As usually defined, the inhibition is the drop in the measured response relative to a control, in per cent. For the compound `c1ccc2c(c1)CN(CC1CC1)CC1(CCN(Cc3c[nH]c4cnccc34)CC1)O2`, the inhibition in assay [1] is -0.99%; in assay [2], 0.39%; in assay [3] it was 0.54%.

Regarding `COc1cc2nc(N3CCC(CNC(=O)c4ccc(-c5ccc(C(=O)N(C)C)cc5C)cc4)CC3)nc(N3CCN(C)CC3)c2cc1OC`, the inhibition in assay [1] is -0.31%; in assay [2], 0.88%; in assay [3] it was 1.23%.

Take `c1ccc2c(NCCCCCCCNc3ccnc4ccccc34)ccnc2c1`: the inhibition in assay [1] stood at 13.5%; in assay [2] it was 13.3%; in assay [3], 12.9%.

In the case of `N=C(N)c1nc2ccccc2s1`, the inhibition in assay [1] came out at 1.87%; in assay [2] it was 1.89%; in assay [3] it was 2.04%.

In the case of `COC(=O)c1cccc(CNCc2ccc(-c3ccc(-c4nc5cccc(C)c5[nH]4)s3)cc2)c1`, the inhibition in assay [1] is 6.31%; in assay [2], 2.96%; in assay [3], 1.56%.

For the compound `Cc1ccc(Cc2cccc3nc(N)nc(N)c23)cc1`, the values for the inhibition in assay [1], in assay [2] and in assay [3] were 1.2%, 0.71% and -0.6%, respectively.

Take `CCc1ccc(C2CCN(CCCCNC(=O)c3ccc(NC(=O)c4ccc(Cl)cc4)cc3)CC2)c(OCCO)c1`: the inhibition in assay [1] turned out to be 3.01%; in assay [2] it was 2.33%; in assay [3] it was 1.61%.

For `O=C(Nc1ccncc1)Nc1ccc2c(c1)CCN(C1CCC1)CC2`, the inhibition was 3.98% in assay [1], 3.34% in assay [2] and 11% in assay [3].

For `OC1(Cc2ccccc2)CCN(Cc2cccc(-c3c[nH]c4nc(NC5CCCC5)ncc34)c2)CC1`, the results for the inhibition in assay [1], in assay [2] and in assay [3] were 9.83%, 8.36% and 6.99%, respectively.

On to `FC(F)(F)c1cc(CNCCCNc2nc3ccncc3[nH]2)ccc1Cl`, for which the inhibition is 1.9% in assay [1], 1.51% in assay [2] and 0.35% in assay [3].

On to `Nc1nccc2ccc(-c3ccnc(NCc4cccnc4)n3)cc12`, for which the inhibition is 9.29% in assay [1], 7.15% in assay [2] and 11.2% in assay [3].

For `FC(F)(F)c1cccc(CCNc2nccc(NCc3ccc(Cl)cc3Cl)n2)c1`, the inhibition in assay [1] stood at 9.74%; in assay [2], 6.08%; in assay [3] it was 1.55%.

As to `Cc1ccccc1C1CCN(C2CCC(NC(=O)/C=C/c3c(F)ccc(F)c3F)CC2)CC1` (stereo not drawn), the inhibition in assay [1] amounted to 2.52%; in assay [2], 2.75%; in assay [3], 2.13%.

On to `OCC1CCN(Cc2ccc(-c3ccc(-c4nc5cc(F)ccc5[nH]4)cc3)cc2)CC1`, for which the results for the inhibition in assay [1], in assay [2] and in assay [3] were 6.63%, 4.55% and 4.78%, respectively.

In the case of `CC(C)(C)C(=O)N1CCN(c2ccc([N+](=O)[O-])c(NC3CC3)c2)CC1`, the results for the inhibition in assay [1], in assay [2] and in assay [3] were 2.03%, 2.58% and 2.27%, respectively.

With `CS(=O)(=O)Cc1ccc(Nc2nccc(-c3c(-c4cccc(NC(=O)c5c(F)cccc5F)c4)nn4ncccc34)n2)cc1`, the inhibition in assay [1] is 12%; in assay [2] it was 8.45%; in assay [3], 2.78%.

As to `CN(C)CC(=O)Nc1ccc(-c2ccc3ccnc(N)c3c2)cc1`, the inhibition amounted to 13.7% in assay [1], 24.3% in assay [2] and 5.49% in assay [3].

For `CCCc1cn2c3c(cc(C(=O)N[C@@H](Cc4ccccc4)[C@H](O)CNC4CCCCC4)cc13)N(C)S(=O)(=O)CC2`, the inhibition turned out to be 1.94% in assay [1], 2.85% in assay [2] and 1.49% in assay [3].

Regarding `CC(C)CCNCc1c(O)ccc2ccccc12`, the inhibition in assay [1] was -2.54%; in assay [2], -0.86%; in assay [3], 3.37%.

Regarding `O=C(Cc1cccc(Cl)c1)Nc1cccc(-c2c[nH]c3nc(Nc4ccccc4)ncc23)c1`, the inhibition was 3.42% in assay [1], -0.54% in assay [2] and 0.7% in assay [3].

Consider `COc1ccc(-c2ccccc2CNc2nc(NCCc3ccc(O)cc3)nc(N3CCNCC3)n2)cc1`, for which the inhibition in assay [1] is -2.91%; in assay [2], -0.55%; in assay [3] it was 0.12%.

With `CCC(CC(NCCCCNC(=O)c1ccc(NC(=O)c2ccc(Cl)cc2)cc1)c1ccccc1)c1ccccc1OC` (stereo not drawn), the inhibition in assay [1] is 1.72% and 1.8%; in assay [2] it was 1.83% and 1.71%; in assay [3], 1.46% and -1.08%.

For `Cc1cc(-c2cccc(CNCc3ccc(F)cc3)c2)ccc1S(=O)(=O)NCCN1CCCC1`, the results for the inhibition in assay [1], in assay [2] and in assay [3] were -0.89%, 0.36% and 0.1%, respectively.

`Fc1ccc2[nH]c(-c3ccc(-c4ccc(CNCCc5cccnc5)cc4)s3)nc2c1`: the inhibition amounted to 6.23% in assay [1], 3.19% in assay [2] and 3.21% in assay [3].

`O=C(/C=C/c1ccc(Cl)c(Cl)c1)NCCCCCN1CCC(NC(=O)c2ccc3ccccc3c2)CC1`: the inhibition in assay [1] came to 0.51%; in assay [2], 0.83%; in assay [3], 1.46%.

On to `COc1cc(C)ccc1S(=O)(=O)N1CCCCC(c2ccc(C(F)(F)F)cc2)=N1`, for which the inhibition was 10.8% in assay [1], 11.2% in assay [2] and 10.3% in assay [3].

As for `O=C(Nc1ccc(Cn2ncc(N3CCCNCC3)c(Cl)c2=O)cc1)Nc1cccc(C(F)(F)F)c1`, the results for the inhibition in assay [1], in assay [2] and in assay [3] were 0.62%, 1.58% and -2.08%, respectively.

For `Cc1nc(-c2cccc3c(NC(=O)N4CCc5cc6nccc(N7CCN(C)CC7)c6cc54)cccc23)no1`, the inhibition in assay [1] was 1.15%; in assay [2] it was -2.64%; in assay [3], -0.68%.

On to `CCCCN(CCCC)/C(=N/c1cccc(Cl)c1Cl)Nc1ccc(C#N)cc1O`, for which the inhibition is 3.21% in assay [1], 2.13% in assay [2] and -4.06% in assay [3].

Take `c1ccc2sc(-c3csc(Nc4ccncc4)n3)nc2c1`: the inhibition in assay [1] was -1.14%; in assay [2] it was 1.09%; in assay [3] it was 6.37%.

On to `Cc1[nH]c2ccccc2c1C(=O)C(C)Sc1nnc(-c2ccccc2Br)[nH]1` (stereo not drawn), for which the figures for the inhibition in assay [1], in assay [2] and in assay [3] were 0.54%, 2.81% and 0.86%, respectively.

In the case of `COc1ccc2nc3cc(Cl)ccc3c(NCCN(C)C)c2c1`, the inhibition in assay [1] worked out at 7.53%; in assay [2], 5.07%; in assay [3], 6.53%.

With `Cc1cccc2nc(-c3ccc(-c4cccc(NC(=O)COc5ccccc5C(N)=O)c4)s3)[nH]c12`, the inhibition in assay [1] turned out to be 9.69%; in assay [2], 9.14%; in assay [3], 6.9%.

Consider `CN(C)CCn1c(N)c(-c2nc3ccccc3s2)c2nc(C#N)c(C#N)nc21`, for which the results for the inhibition in assay [1], in assay [2] and in assay [3] were 2.02%, 1.76% and 3.11%, respectively.

Regarding `O=C(Nc1ccc(Cl)cc1)Nc1cccc(-c2ccc(-c3nc4ccccc4[nH]3)cc2)c1`, the inhibition in assay [1] was 2.09%; in assay [2] it was 1.83%; in assay [3] it was 1.94%.

Consider `O=C(Cn1c(SCc2cccc(F)c2F)cc(=O)c2ccccc21)N(CCc1c[nH]cn1)Cc1ccc(-c2ccc(C(F)(F)F)cc2)cc1`, for which the inhibition worked out at 4.17% in assay [1], 5.15% in assay [2] and 2.52% in assay [3].
